Assay results reported in PubChem BioAssay.
Active and inactive are the calls of the source. No rule for the calls is given here.

Biological target: Pantothenate synthetase (Mycobacterium tuberculosis (strain ATCC 25618 / H37Rv)) (UniProt P9WIL5)
Assay: Coupled enzyme confirmation of inhibitors against recombinant Mtb PanC (AID 375);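 also: 0% = full reaction with vehicle and 100% = no enzyme background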
Conditions: coupled enzyme assay; at 10 µM, active compounds read high

Chain of Pantothenate synthetase (Mycobacterium tuberculosis (strain ATCC 25618 / H37Rv)) (P9WIL5 whole entry, looked up): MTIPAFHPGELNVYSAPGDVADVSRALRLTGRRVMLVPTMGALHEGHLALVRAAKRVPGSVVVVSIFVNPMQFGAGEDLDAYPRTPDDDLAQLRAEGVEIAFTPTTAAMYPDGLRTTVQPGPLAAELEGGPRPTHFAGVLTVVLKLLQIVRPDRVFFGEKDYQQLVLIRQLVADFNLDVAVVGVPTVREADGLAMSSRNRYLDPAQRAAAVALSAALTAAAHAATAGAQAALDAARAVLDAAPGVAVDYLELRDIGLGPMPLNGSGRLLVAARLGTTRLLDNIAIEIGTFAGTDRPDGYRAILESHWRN

SMILES | inhibition
Cc1ccc2nsnc2c1S(=O)(=O)N1CCN(Cc2ccc3c(c2)OCO3)CC1 | 5% (inactive)
OCC(O)CN1CCN(c2ccccc2)CC1 (stereo not given) | 0% (inactive)
CC(=O)c1cc(Cl)ccc1OC(=O)c1ccco1 | 0% (inactive)
C1CCN=C(Nc2nc3c(s2)CCCC3)CC1 | 3% (inactive)
CCn1c(SCC(=O)Nc2ccc3c(c2)OCO3)nc2c(c1=O)SC(C)C2 (stereo not given) | 0% (inactive)
COc1ccc(Cn2c(C)nc3c(c2=O)c2nc4ccccc4nc2n3Cc2ccco2)cc1 | 9% (inactive)
COc1cccc(OCCOCCN(C)CCO)c1 | 2% (inactive)
COc1ccc(N(C)C(=O)CCS(=O)(=O)c2cccc3nonc23)c(OC)c1 | 0% (inactive)
CC(=O)N1CCc2cc(S(=O)(=O)CCC(=O)N3CCN(c4ccccn4)CC3)ccc21 | 11% (inactive)
Cc1ccc(S(=O)(=O)Cc2ccc(C(=O)NCCCN3CCN(C)CC3)o2)cc1 | 1% (inactive)
O=C(CCc1nc2ccccc2s1)OCC(=O)N1CCN(C(=O)c2ccco2)CC1 | 4% (inactive)
COc1cccc(OCC(O)CN2CCN(CCO)CC2)c1 (stereo not given) | 0% (inactive)
N#CCCNCC1(c2ccccc2)CCCC1 | 7% (inactive)
CCn1c(SCC(=O)Nc2nnc(C)s2)nnc1-c1ccncc1 | 1% (inactive)
Cc1cc(C)c2c(=O)n(CC(=O)N3CCC(Cc4ccccc4)CC3)sc2n1 | 0% (inactive)
CCCOC(=O)CSc1nc(N)c(C#N)c(CC)c1C#N | 8% (inactive)
C=CCc1cc(C(=O)N2CCCCC2)ccc1O | 0% (inactive)
C/C(=C\C(=O)c1ccc(F)cc1)Nc1ccc(N2CCOCC2)cc1 | 0% (inactive)
CCOC(=O)C1CCCN(S(=O)(=O)c2cccs2)C1 (stereo not given) | 6% (inactive)
Clc1ccc(OCc2nnc(SCCN3CCCCC3)n2Cc2ccco2)cc1 | 0% (inactive)

SMILES | inhibition
COc1ccccc1-c1cc(C(=O)Nc2cc(C)nn2-c2ccccc2)no1 | 6% (inactive)
CC(=O)OC(C)C[N+](C)(C)C (stereo not given) | 3% (inactive)
O=C(O)c1cc(Cl)c(Cl)cc1C(=O)N1CCCC1 | 1% (inactive)
CN(C)CCCNC(=O)c1ccc(CN(c2ccccc2)S(C)(=O)=O)cc1 | 0% (inactive)
CC1CCN(C(=O)C2CCN(S(=O)(=O)c3cnc[nH]3)CC2)CC1 | 5% (inactive)
COc1ccc(-c2nnnn2C)cc1S(=O)(=O)NCc1ccccc1 | 1% (inactive)
Cn1c(=O)[nH]c(=O)c2c1nc(N1CCc3ccccc3C1)n2CCSc1nc2ccccc2s1 | 4% (inactive)
Cn1c(=O)c2c3c(sc2n2c(SCc4ccccc4)nnc12)CCCC3 | 0% (inactive)
CCOc1ccc(N(CC)C(=O)COc2cc(=O)n(C)c3ccccc23)cc1 | 0% (inactive)
CCOc1ccc(-c2nnc(SCC(=O)N3CCN(c4ccccc4)CC3)o2)cc1 | 0% (inactive)
COCCn1c(-c2ccco2)nc2nc3ccccc3nc21 | 5% (inactive)
CCOC(=O)c1[nH]c2cc(OC)c(OC)cc2c1NC(=O)C(C)N1CCN(Cc2ccccc2)CC1 (stereo not given) | 1% (inactive)
O=C1C2CCCN2C(c2ccccc2)N1c1ccc(Cl)cc1 (stereo not given) | 1% (inactive)
CCn1c(=O)c(C(=O)NCCc2ccccc2)c(O)c2ccccc21 | 0% (inactive)
O=C(NC(=O)c1cccc(F)c1)OC[C@@H]1CCCN2CCCC[C@H]12 | 0% (inactive)
CCOC(=O)C1CCN(C(=O)C2(NC(=O)Nc3ccccc3Cl)CCCCC2)CC1 | 0% (inactive)
Cn1c(=O)oc2cc(S(=O)(=O)NC3CCN(Cc4ccccc4)CC3)ccc21 | 0% (inactive)
CC1=C(C(=O)NCc2ccccc2)C(c2ccccc2OCC(N)=O)NC(=O)N1 (stereo not given) | 0% (inactive)
c1ccc2c(c1)CNC1(CCCCC1)C2 | 3% (inactive)
COc1ccc(-c2ccc(-c3nnn(CC(C)=O)n3)cc2)cc1 | 2% (inactive)
